The values below come from PubChem BioAssay (Tox21).

Active and inactive are the calls of the source. A call without a number means that no potency is given here. Calls follow the shape of the full dose curve.

The assay in a line: G protein-coupled receptor (GPCR) small molecule agonists, calcium flux assay: HEK293 wild type cell line counter screen (AID 1920065). The conditions noted are these: HEK293 WT calcium flux, fluorescence, agonist mode; series mostly up to 57.6 µM. From the text: U.S. Tox21 Program National Center for Advancing Translational Sciences [NCATS] Division of Preclinical Innovation [DPI] U.S. Environmental Protection Agency [EPA] National Institutes of Environmental Health Sciences [NIEHS] National Toxicology Program [NTP] U.S. Food and Drug Administration [FDA] Assay overview: The increased intracellular calcium release that occurred upon G protein-coupled receptor (GPCR) activation led to the frequent use of calcium flux assays to detect GPCR activation. For the purpose of studying and screening compounds that may activate GPCR, receptor-overexpressing models were typically generated using Hek293 wild-type (WT) cells. In order to eliminate the compounds that may have induced calcium release for non-specific activation, a counter-assay utilizing calcium flux on Hek293 WT cells was performed. The data were formulated in order to serve as a control for any calcium flux detection utilizing Hek293 cells with either GPCR overexpression or gene modification. The procurement of Hek293 WT cells from ATCC. Fluorescence intensity can be utilized to determine the activation of the compound in a calcium flux assay. As a counter control, this cell line was utilized to screen the Tox21 10K compound library.
Assay Protocol Summary: Hek293 cells were dispensed at 1500cells/4uL/well in 1536-well black wall/clear bottom plates using a multidrop dispenser. After the assay plates were incubated at a 37 C/5% CO2 incubator for 18 hours, 4 uL of Calcium Dye Solution was added to each well. The plates were incubated at 37 C for 1 hour. For agonist mode, 23 nL of compounds dissolved in DMSO, positive control (ATP) or DMSO only was transferred to the assay plate by a pin tool station. The fluorescence intensity in the plates was measured using FDSS 7000EX kinetic plate reader with a filter set of Ex/Em=480/540 for 3 min at 1 sec intervals. Each test compound was measured at 15 concentrations and in triplicates.
In the case of `CC(=O)C(C)(C)C`, the Potency result is “inactive”. Turning to `N#CCCCCC#N`, the Potency entry was “inactive”. For the compound `CCCCCCC1CCOC1=O` (stereo not given), the Potency result is “inactive”. In the case of `CCC(=O)c1ccccc1` it was “inactive”; in that of `CNC(=O)O/N=C/C(C)(C)SC`, “inactive”; in that of `CC(=O)CCC(C)=O`, “inactive”. Take `CN=C=O`: the Potency result is “inactive”. Regarding `Sc1ccccc1Cl`, the Potency result was “inactive”. Consider `C1CS1`, for which the Potency entry is “inactive”.

Consider `CCCCCCCCCCCCCCn1cc[n+](C)c1`, for which the Potency result is “inactive”. For `c1cc2c(c(N3CCNCC3)c1)OCCO2`, the Potency entry is “inactive”.

In the case of `C=Cc1cccc(CCl)c1`, the Potency result was “inactive”. For `CC(C)(C)OOC(C)(C)CCC(C)(C)OOC(C)(C)C`, the Potency result is “inactive”. For the compound `CCCCSP(=O)(SCCCC)SCCCC`, the Potency result was “inactive”.

Consider `FC(F)(F)c1ccc(Cl)cc1`, for which the Potency result was “inactive”.

In the case of `CC(C)c1ccc(CO)cc1`, the Potency entry was “inactive”. For the compound `CCCN(CCOc1c(Cl)cc(Cl)cc1Cl)C(=O)n1ccnc1`, the Potency result was “inactive”. Take `CN(C)C(=O)Cl`: the Potency result was “inactive”. In the case of `COc1ccc2c(c1OC)C(=O)O[C@@H]2[C@H]1c2cc3c(cc2CCN1C)OCO3` it was “inactive”; in that of `C=COCCCl`, “inactive”; in that of `C=CCc1ccccc1O`, “inactive”. In the case of `O=S(=O)(O)C(F)(F)C(F)(F)C(F)(F)C(F)(F)C(F)(F)C(F)(F)F` it was “inactive”; in that of `CCC(=O)O[C@@H]1C=C2CCC3C(CCC4(C)C3CC[C@@H]4OC(=O)CC)C2CC1` (stereo not given in full), “inactive”. In the case of `CCOC(=O)c1cncn1C(C)c1ccccc1` (stereo not given) it was “inactive”; in that of `CC(C)CC(C)(c1ccc(O)cc1)c1ccc(O)cc1`, “inactive”. Regarding `CC12CC1(C)C(=O)N(c1cc(Cl)cc(Cl)c1)C2=O` (stereo not given), the Potency entry is “inactive”. In the case of `CC1COC2(c3ccccc3Cl)c3cc(Cl)ccc3NC(=O)CN12` (stereo not given) it was “inactive”; in that of `COC(=O)Nc1nc2ccccc2[nH]1`, “inactive”; in that of `CCCCCCCCCCCCn1cc[n+](C)c1`, “inactive”. In the case of `O=C1C(Cl)=C(Cl)C(=O)C(Cl)=C1Cl` it was “inactive”; in that of `O=C(CBr)c1ccc(O)cc1`, “inactive”. Take `COP(=O)(CCC(=O)NCO)OC`: the Potency entry was “inactive”. For `CCNc1nc(NC(C)C)nc(OC)n1`, the Potency entry was “inactive”. Regarding `CC1(C)C(C=C(Cl)Cl)C1C(=O)OC(C#N)c1ccc(F)c(Oc2ccccc2)c1` (stereo not given), the Potency result is “inactive”. As to `CC[n+]1c(-c2ccccc2)c2cc(N)ccc2c2ccc(N)cc21`, the Potency entry was “inactive”. Take `Cc1coc2c1CCC(C)C2` (stereo not given): the Potency result was “inactive”. For the compound `Nc1cccc(Cl)c1`, the Potency entry is “inactive”.

In the case of `Cn1cc(-c2ccccc2)c(=O)c(-c2cccc(C(F)(F)F)c2)c1`, the Potency entry was “inactive”.

As to `CC1CC(=O)O1` (stereo not given), the Potency entry is “inactive”.

Take `CCCCCCCCCCCCCl`: the Potency result was “inactive”.
